This is an account of results in paper PMC7862700, “An all-to-all approach to the identification of sequence-specific readers for epigenetic DNA modifications on cytosine”.

Experiment in all cases: DAPPL (digital affinity profiling via proximity ligation, sequencing); 10 mM Tris-HCl pH 7.5, 50 mM NaCl, 1 mM DTT, 4% glycerol, room temperature, 30 min; GST-TFs on glutathione beads, 16-mer random dsDNA library, 0.1% formaldehyde crosslink after washing; high values mean tight binding
Conditions in all cases: protein: recombinant; tags: N-terminal GST; dsDNA, one strand shown

The target of one test is T1, FEV (Homo sapiens, UniProt Q99581 1-238).
T1 sequence: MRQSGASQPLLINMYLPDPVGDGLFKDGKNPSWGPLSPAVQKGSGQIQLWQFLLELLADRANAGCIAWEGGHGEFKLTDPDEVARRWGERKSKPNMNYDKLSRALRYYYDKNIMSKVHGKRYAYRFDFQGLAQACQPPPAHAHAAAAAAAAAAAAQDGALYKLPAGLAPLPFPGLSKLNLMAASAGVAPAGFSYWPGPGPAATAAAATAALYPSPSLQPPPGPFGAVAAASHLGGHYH
In outline:
(§1)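 Binding signal is given per hexamer as its read frequency for a factor divided by its frequency in the tag-only sample. GST-fused human transcription factors were expressed in yeast, captured on glutathione beads, barcoded with DNA and pooled with that sample, then incubated with 200 nmole of a 16-mer random double-stranded DNA library in Tris/NaCl/DTT/glycerol buffer for 30 min at room temperature. The pools were then washed, crosslinked, proximity-ligated, amplified by PCR and sequenced on an Illumina NextSeq500.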

A further test addresses ETV5 (Homo sapiens, UniProt P41161 1-510). In outline: as §1
For another test, the target named is T2, SPIC (Homo sapiens, UniProt Q8N5J4 1-248).
T2 sequence: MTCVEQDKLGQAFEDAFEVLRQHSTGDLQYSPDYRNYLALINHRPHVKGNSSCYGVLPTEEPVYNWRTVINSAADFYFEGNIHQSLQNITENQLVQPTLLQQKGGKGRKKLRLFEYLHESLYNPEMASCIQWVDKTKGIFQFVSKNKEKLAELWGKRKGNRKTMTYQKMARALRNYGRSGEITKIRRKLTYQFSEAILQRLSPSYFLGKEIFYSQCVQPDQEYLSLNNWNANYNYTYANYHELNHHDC
In outline: as §1

For the next test, the target named is ELF4 (Homo sapiens, UniProt Q99607 1-663). Put shortly:
as §1

A further test deals with T3, ELK4 (Homo sapiens, UniProt P28324-2 1-405).
T3 sequence: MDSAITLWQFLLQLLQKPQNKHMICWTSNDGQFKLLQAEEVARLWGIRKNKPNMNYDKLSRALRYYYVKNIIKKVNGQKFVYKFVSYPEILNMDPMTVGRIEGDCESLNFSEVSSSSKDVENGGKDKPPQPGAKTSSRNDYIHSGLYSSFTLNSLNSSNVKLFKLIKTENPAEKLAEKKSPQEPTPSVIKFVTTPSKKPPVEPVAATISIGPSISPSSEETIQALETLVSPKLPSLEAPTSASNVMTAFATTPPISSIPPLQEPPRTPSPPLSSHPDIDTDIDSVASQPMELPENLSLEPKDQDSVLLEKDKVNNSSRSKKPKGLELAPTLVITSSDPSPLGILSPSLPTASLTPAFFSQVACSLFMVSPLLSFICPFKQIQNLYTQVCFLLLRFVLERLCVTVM
In outline:
as §1

The next test concerns the target T4, ETV2 (Homo sapiens, UniProt O00321 1-342).
T4 sequence: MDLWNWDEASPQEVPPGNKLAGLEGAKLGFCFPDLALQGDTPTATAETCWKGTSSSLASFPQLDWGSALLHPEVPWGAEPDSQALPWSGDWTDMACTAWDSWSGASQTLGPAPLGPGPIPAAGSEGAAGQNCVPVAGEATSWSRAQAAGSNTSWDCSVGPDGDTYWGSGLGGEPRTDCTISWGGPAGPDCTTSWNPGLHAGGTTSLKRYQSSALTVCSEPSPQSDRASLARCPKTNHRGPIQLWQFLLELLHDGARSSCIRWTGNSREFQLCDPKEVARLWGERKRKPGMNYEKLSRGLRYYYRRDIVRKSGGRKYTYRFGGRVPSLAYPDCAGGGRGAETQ
Put shortly: as §1

The next test concerns the target T5, ELF3 (Homo sapiens, UniProt P78545 1-371).
T5 sequence: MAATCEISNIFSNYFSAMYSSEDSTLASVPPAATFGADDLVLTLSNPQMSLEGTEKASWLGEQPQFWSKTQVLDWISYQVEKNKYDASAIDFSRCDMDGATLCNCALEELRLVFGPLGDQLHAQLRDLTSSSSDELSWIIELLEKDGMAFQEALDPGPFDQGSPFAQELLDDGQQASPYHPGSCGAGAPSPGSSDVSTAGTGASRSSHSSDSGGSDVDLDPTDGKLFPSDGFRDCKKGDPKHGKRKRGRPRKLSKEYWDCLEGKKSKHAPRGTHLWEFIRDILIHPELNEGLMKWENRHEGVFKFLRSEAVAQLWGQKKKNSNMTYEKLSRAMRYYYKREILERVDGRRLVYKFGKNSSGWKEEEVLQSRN
In outline: as §1

In another test the target is ETV1 (Homo sapiens, UniProt P50549 1-477). Put shortly: as §1
Sequence of ETV1 (P50549 whole entry): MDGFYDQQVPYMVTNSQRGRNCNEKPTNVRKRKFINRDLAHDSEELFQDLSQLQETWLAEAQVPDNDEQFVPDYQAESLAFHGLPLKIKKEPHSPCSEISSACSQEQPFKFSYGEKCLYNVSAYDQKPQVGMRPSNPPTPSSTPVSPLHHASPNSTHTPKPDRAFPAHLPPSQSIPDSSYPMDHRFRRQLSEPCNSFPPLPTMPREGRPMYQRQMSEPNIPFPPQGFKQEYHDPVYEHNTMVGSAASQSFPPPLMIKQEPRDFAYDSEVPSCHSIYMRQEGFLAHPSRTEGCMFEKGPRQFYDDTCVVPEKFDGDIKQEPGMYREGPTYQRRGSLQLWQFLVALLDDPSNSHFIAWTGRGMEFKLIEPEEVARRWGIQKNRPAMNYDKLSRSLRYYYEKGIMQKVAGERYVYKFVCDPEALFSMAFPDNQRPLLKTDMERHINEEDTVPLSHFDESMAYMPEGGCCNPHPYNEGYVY
A further test concerns the target CRX (Homo sapiens, UniProt O43186 1-299). In outline:
as §1

Sequence of CRX (O43186 whole entry): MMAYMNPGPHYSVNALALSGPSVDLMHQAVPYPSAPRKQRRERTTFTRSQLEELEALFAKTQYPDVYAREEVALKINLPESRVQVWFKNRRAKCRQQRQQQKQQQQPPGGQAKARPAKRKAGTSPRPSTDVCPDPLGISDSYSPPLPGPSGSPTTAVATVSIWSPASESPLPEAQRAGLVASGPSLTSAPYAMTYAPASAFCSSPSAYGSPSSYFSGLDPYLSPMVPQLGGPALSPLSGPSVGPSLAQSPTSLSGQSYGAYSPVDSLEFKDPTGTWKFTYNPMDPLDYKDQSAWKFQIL
Sequence of ETV5 (P41161 whole entry): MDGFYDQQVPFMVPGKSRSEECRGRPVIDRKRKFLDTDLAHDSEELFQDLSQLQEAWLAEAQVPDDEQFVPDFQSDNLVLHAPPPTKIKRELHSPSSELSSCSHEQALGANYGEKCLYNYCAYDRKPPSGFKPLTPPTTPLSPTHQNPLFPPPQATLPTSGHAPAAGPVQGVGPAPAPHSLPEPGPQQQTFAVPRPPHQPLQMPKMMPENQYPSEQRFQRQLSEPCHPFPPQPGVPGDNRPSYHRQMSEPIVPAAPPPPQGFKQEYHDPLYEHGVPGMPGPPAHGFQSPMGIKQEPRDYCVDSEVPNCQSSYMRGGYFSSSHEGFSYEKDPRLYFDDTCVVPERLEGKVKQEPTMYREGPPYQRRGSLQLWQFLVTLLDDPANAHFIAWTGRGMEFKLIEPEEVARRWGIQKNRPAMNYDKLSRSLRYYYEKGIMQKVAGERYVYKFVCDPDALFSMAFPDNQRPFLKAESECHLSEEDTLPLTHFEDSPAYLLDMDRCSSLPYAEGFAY
Sequence of ELF4 (Q99607 whole entry): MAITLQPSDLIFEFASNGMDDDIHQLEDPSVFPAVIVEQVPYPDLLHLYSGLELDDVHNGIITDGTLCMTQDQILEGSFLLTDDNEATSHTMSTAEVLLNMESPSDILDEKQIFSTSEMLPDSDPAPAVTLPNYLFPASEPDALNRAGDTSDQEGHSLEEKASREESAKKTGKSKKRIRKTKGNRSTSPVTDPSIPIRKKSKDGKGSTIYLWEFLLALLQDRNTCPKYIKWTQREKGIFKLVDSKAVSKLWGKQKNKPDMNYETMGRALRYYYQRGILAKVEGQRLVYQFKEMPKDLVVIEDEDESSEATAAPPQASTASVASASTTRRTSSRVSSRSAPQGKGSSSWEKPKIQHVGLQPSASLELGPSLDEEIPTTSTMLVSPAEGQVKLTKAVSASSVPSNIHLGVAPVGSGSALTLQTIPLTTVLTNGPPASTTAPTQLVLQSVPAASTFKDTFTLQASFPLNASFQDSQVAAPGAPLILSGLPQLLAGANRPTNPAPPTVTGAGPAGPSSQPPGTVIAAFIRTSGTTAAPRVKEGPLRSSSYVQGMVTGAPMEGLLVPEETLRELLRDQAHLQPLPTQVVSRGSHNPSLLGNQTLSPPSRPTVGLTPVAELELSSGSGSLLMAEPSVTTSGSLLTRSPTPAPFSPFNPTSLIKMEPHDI

Turning to TGTCAT, the binding signal in the test with FEV is 1.1 fold enrichment (6-mer frequency, TF over GST control); with ETV5, 1.18 fold enrichment (6-mer frequency, TF over GST control); in the test with SPIC, 1.16 fold enrichment (6-mer frequency, TF over GST control); with ELF4, 1.13 fold enrichment (6-mer frequency, TF over GST control); in the test with ELK4, 1.08 fold enrichment (6-mer frequency, TF over GST control); in the test with ETV2, 1.11 fold enrichment (6-mer frequency, TF over GST control). In addition, the binding signal with ELF3 was 1.06 fold enrichment (6-mer frequency, TF over GST control); with ETV1, 1.18 fold enrichment (6-mer frequency, TF over GST control).

Consider TTGCGT, for which the binding signal with ETV5 is 1.1 fold enrichment (6-mer frequency, TF over GST control); with SPIC, 1.1 fold enrichment (6-mer frequency, TF over GST control); with ELF4 it was 1.08 fold enrichment (6-mer frequency, TF over GST control); with ELK4, 1.12 fold enrichment (6-mer frequency, TF over GST control); with ETV2, 1.33 fold enrichment (6-mer frequency, TF over GST control); with ELF3, 1.16 fold enrichment (6-mer frequency, TF over GST control). Besides, the binding signal with ETV1 was 1.12 fold enrichment (6-mer frequency, TF over GST control).

With AAGTCA, the binding signal is 1.17 fold enrichment (6-mer frequency, TF over GST control) with FEV; 1.23 fold enrichment (6-mer frequency, TF over GST control) in the test with ETV5; 1.1 fold enrichment (6-mer frequency, TF over GST control) in the test with SPIC; 1.22 fold enrichment (6-mer frequency, TF over GST control) with ELF4; 1.18 fold enrichment (6-mer frequency, TF over GST control) with ELK4; 1.21 fold enrichment (6-mer frequency, TF over GST control) with ETV2. Moreover, the binding signal in the test with ELF3 was 1.21 fold enrichment (6-mer frequency, TF over GST control); with CRX, 1.03 fold enrichment (6-mer frequency, TF over GST control); in the test with ETV1, 1.3 fold enrichment (6-mer frequency, TF over GST control).

Take TGTTGA: the binding signal in the test with FEV is 1.07 fold enrichment (6-mer frequency, TF over GST control); with ETV5, 1.07 fold enrichment (6-mer frequency, TF over GST control); with SPIC it was 1.15 fold enrichment (6-mer frequency, TF over GST control); with ELF4, 1.1 fold enrichment (6-mer frequency, TF over GST control); with ELK4 it was 1.16 fold enrichment (6-mer frequency, TF over GST control); in the test with ETV2 it was 1.12 fold enrichment (6-mer frequency, TF over GST control). Besides, the binding signal was 1.09 fold enrichment (6-mer frequency, TF over GST control) with ELF3; 1.02 fold enrichment (6-mer frequency, TF over GST control) with CRX; 1.07 fold enrichment (6-mer frequency, TF over GST control) in the test with ETV1.

Take ACCGCC: the binding signal with FEV is 1.32 fold enrichment (6-mer frequency, TF over GST control); with ETV5 it was 1.23 fold enrichment (6-mer frequency, TF over GST control); with SPIC, 1.16 fold enrichment (6-mer frequency, TF over GST control); in the test with ELF4 it was 1.38 fold enrichment (6-mer frequency, TF over GST control); in the test with ELK4 it was 1.23 fold enrichment (6-mer frequency, TF over GST control); in the test with ETV2 it was 1.13 fold enrichment (6-mer frequency, TF over GST control). For the same sequence, the binding signal was 1.33 fold enrichment (6-mer frequency, TF over GST control) with ELF3; 1.01 fold enrichment (6-mer frequency, TF over GST control) with CRX; 1.05 fold enrichment (6-mer frequency, TF over GST control) with ETV1.

Take TACGTC: the binding signal with FEV was 1.24 fold enrichment (6-mer frequency, TF over GST control); with ETV5, 1.13 fold enrichment (6-mer frequency, TF over GST control); with SPIC, 1.03 fold enrichment (6-mer frequency, TF over GST control); in the test with ELF4, 1.16 fold enrichment (6-mer frequency, TF over GST control); with ELK4, 1.14 fold enrichment (6-mer frequency, TF over GST control); with ETV2 it was 1.02 fold enrichment (6-mer frequency, TF over GST control). The binding signal was 1.02 fold enrichment (6-mer frequency, TF over GST control) with ELF3; 1 fold enrichment (6-mer frequency, TF over GST control) in the test with CRX; 1.24 fold enrichment (6-mer frequency, TF over GST control) in the test with ETV1.

In the case of CGACCG, the binding signal with FEV was 1.6 fold enrichment (6-mer frequency, TF over GST control); in the test with ETV5, 1.19 fold enrichment (6-mer frequency, TF over GST control); with SPIC it was 1.09 fold enrichment (6-mer frequency, TF over GST control); with ELF4 it was 1.28 fold enrichment (6-mer frequency, TF over GST control); with ELK4 it was 1.17 fold enrichment (6-mer frequency, TF over GST control); in the test with ETV2, 1.35 fold enrichment (6-mer frequency, TF over GST control). Also, the binding signal with ELF3 was 1.27 fold enrichment (6-mer frequency, TF over GST control); with ETV1, 1.26 fold enrichment (6-mer frequency, TF over GST control).
